HT1080-NT tox: qHTS for induction of synthetic lethality in tumor cells producing 2HG: qHTS for the HT-1080-NT fibrosarcoma cell line. HT-1080-NT fibrosarcoma viability, CellTiter-Glo ATP luminescence, 48 h. Potency, µM (top dose mostly 46.1 µM), without a hit: at the highest dose activity, negative = less viability, usual class: cytotoxic. 360,000 tested, 1.6% active. AID 686970, 2013;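 note: NT is the 2HG producing partner of a matched IDH1 knockdown line; 0% = DMSO-treated cells and -100% = media-only wells without cells; nearly all actives have a fitted effect of over 55% in size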
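A 48-hour cytotoxicity screen used HT-1080-NT cells plated 2 hours before compound delivery. ATP-based CellTiter-Glo luminescence measured viability, normalized to DMSO and no-cell controls.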
KB-3-1 cytotox: qHTS assay for MDR1-selective chemotherapeutics: Primary screen using the parental adenocarcinoma cell KB-3-1 | KB-3-1 viability, CellTiter-Glo ATP luminescence, 72 h | Potency, µM (highest dose often 46.1 µM), usual class: cytotoxic | 400,000 tested, 1.4% active; note: % is set by controls: 0 for no effect and ±100 for the full control effect; nearly all actives have a fitted effect of over 60% in size
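Cytotoxicity in the drug-sensitive parental line KB-3-1 was scored as loss of CellTiter-Glo luminescence following 72 h incubation with compound. Values come from curve fitting of normalized concentration-response data.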
SW480 rereplic: A quantitative high throughput screen for small molecules that induce DNA re-replication in SW480 colon adenocarcinoma cells; SW480 DNA re-replication, Hoechst DNA content imaging, 48 h; Potency, µM (highest dose often 46.1 µM), for inactives: at the top dose re-replication activation, most hits filed as activators; 340,000 tested, 1.8% active; AID 624297, 2012; note: % of control where 0% means no effect; nearly all actives have a fitted effect of over 55% in size
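First, 250 cells per well were seeded. Next, compound or vehicle (23 nL) was pinned in, plates sat 48 hr at 37 C. Finally Hoechst was added for 40 min before fluorescence scanning.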
KB-V1 MDR tox: qHTS assay for MDR1-selective chemotherapeutics: Primary screen using the drug-selected MDR subline cells KB-V1. KB-V1 MDR cells viability, CellTiter-Glo, 72 h. Potency, µM (series often up to 46.1 µM), usual class: cytotoxic. 400,000 tested, 3.4% active; note: % is set by controls: 0 for no effect and ±100 for the full control effect; nearly all actives have a fitted effect of over 60% in size
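KB-V1, DMEM (no phenol red) + 10% FBS; cpd pin-transferred, titration series; 72 h, 37 degrees C; CellTiter-Glo, luminescence. Data normalized, curve-fit.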
HT1080 IDH1KD tx: qHTS for induction of synthetic lethality in tumor cells producing 2HG: qHTS for the HT-1080-IDH1KD cell line; HT-1080 IDH1 knockdown viability, ATP luminescence, 48 h; Potency, µM (highest dose often 46.1 µM), for the others: at the top dose activity, negative = toxicity, hits mostly cytotoxic; 360,000 tested, 2% active;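 note: 0% = DMSO wells and -100% = cell-free medium wells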
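Luminescent ATP read-out (CellTiter-Glo, 10 min at room temperature) after 48 h compound exposure at 37 °C gave viability of IDH1-knockdown HT-1080 cells. Activity was normalised to DMSO and cell-free wells, then fitted as concentration-response curves.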
MCF10A rerep: A quantitative high throughput screen for small molecules that induce DNA re-replication in MCF 10a normal breast cells | 350,000 tested, 2.9% active | MCF 10A DNA re-replication, Hoechst nuclear intensity, 48 h | Potency, µM (series often up to 46.1 µM), for inactives: top-dose activity, positive = re-replication, usual class: activators; note: % of control where 0% means no effect; nearly all actives have a fitted effect of over 50% in size
Numbers without * were called inactive; i = inactive; u = inconclusive; x = no result shown; ! = a repeat was not active; [ ] = dose if it differs, or a comment. Compounds with a hit are over-represented: about 7.9% of the library has one in this group of screens. Calls come from the whole dose curve; as a rule, active = well fitted curve in the direction sought with a large enough effect; inconclusive = small, poorly fitted or top-dose-only effect, or another doubt; inactive = no such curve, though single readings can be large; an effect the other way counts as inactive or inconclusive. Potency is the fitted concentration of half-maximal effect.

SMILES | HT1080-NT tox | KB-3-1 cytotox | SW480 rereplic | KB-V1 MDR tox | HT1080 IDH1KD tx | MCF10A rerep
Cc1cccc2c1-c1sc(C(=O)NCCCN3CCC(C)CC3)cc1CO2 | u | u | 29µM* | i | u | 23µM*
Cc1ccc(S(=O)(=O)CCC(=O)OCC(=O)NC2CCS(=O)(=O)C2)cc1 (stereo not given) | 12% | i | -11% | i | 15% | -2%
CCc1ccc(OCCCC(=O)Nc2cccc(C(=O)O)c2)cc1 | 15% | i | 23µM* | i | -6% | 6%
COc1cc(C(=O)Nc2nc3ccc(S(C)(=O)=O)cc3s2)cc(OC)c1C | -16% | i | 18µM* | i | -10% | 3%
CCOc1ccc(-c2cn3c(n2)sc2cc(C(=O)NCCCN4CCCCC4)ccc23)cc1 | x | u | x | 21µM* | x | x
O=C(Nc1ccc(Oc2cccnc2)cc1)c1ccccc1F | 11% | u | -1% | 16µM* | 1% | 2%
N=c1c(C(=O)NCC2CCCO2)cc2c(=O)n3ccccc3nc2n1Cc1ccc(F)cc1 (stereo not given) | -1% | i | 18µM* | i | -8% | 9.2µM*
CCOc1ccc(NC(=O)CN(C)C(=O)Cc2ccc3c(c2)OCCO3)cc1OCC | -3% | i | x | i | -2% | x
O=C(NCc1ccccc1)c1cc(=O)nc2sc(-c3ccccc3)nn12 | 10% | u | 0% | 13µM* | 12% | 11%
O=C(COC(=O)c1ccc2[nH]c3c(c2c1)CCCC3)Nc1ccccc1 | u | i | u | u | 23µM* | 23µM*
Cc1nc2nc(NC(=O)c3ccco3)[nH]n2c(=O)c1C | 4% | i | 8% | u | 4% | 22%
CC(C)(C)C1CCc2nc(NC(=O)COc3ccccc3[N+](=O)[O-])sc2C1 (stereo not given) | x | i | x | i | x | x
CCCOc1ccc(C(=O)NC2CCSc3ccccc32)cc1 (stereo not given) | -16% | i | 5% | i | -24% | 11%
Cc1ccc(C(=O)N/C(=C\c2ccc(-c3ccc(Cl)cc3)o2)C(=O)NCCCN(C)C)cc1 | 29µM* | u | 18µM* | i | 13µM* | u
CC1=C(C)/C(=N\OS(=O)(=O)c2ccc(C)cc2)C=CC1=O | 13µM* | u | 5.2µM* | u | 6.5µM* | u
O=C(CN1CCN(c2nc(-c3ccc(Cl)cc3)cs2)CC1)NCc1ccco1 | -21% | i | 11% | i | -2% | 9.2µM*
Cc1ccnc(Nc2cccnc2)n1 | u | i | x | i | 28% | x
CC(C)c1cc(Br)ccc1OCCCN1C(=O)NC(C)(C)C1=O | -2% | u | 11% | 13µM* | -12% | 17%
O=C(CNC(=O)c1ccccc1Cl)c1ccccc1 | 21% | i | -1% | i | 22% | -5%
c1ccc2nc(-c3ccc(N4CCOCC4)cc3)ccc2c1 | 4% | i | -9% | i | 5% | -182%[0.0737 µM]
CCc1ccccc1NC(=S)NCC1CCN(c2ccc(OC)cc2)C1 (stereo not given) | u | u | -8% | 21µM* | 2% | u
Cc1ccc(-n2nc(C)c3nc(CCC(=O)Nc4cccc(F)c4)c(=O)n(C)c32)cc1 | x | i | x | i | x | x
Cc1cccc(N/C=C/c2onc(C)c2[N+](=O)[O-])c1 | -7% | u | 0%[9.22 µM] | i | -5% | 36%
CCOc1ccc(N(Cc2ccc(OC)c(OC)c2)C(=O)c2ccco2)cc1 | -11% | i | -5% | i | -1% | -2%
O=C(NNC(=O)c1ccccc1F)C1=NN(c2ccccc2)C(=O)CC1 | 1% | i | u | i | -7% | 0%
SMILES | HT1080-NT tox | KB-3-1 cytotox | SW480 rereplic | KB-V1 MDR tox | HT1080 IDH1KD tx | MCF10A rerep
CC(C)C[C@@H]1NC(=O)[C@H](Cc2ccccc2)N(C)C(=O)[C@H](C)NC(=O)c2ccccc2NC(=O)[C@H](Cc2ccc(O)cc2)N(C)C1=O | -20% | i | -40% | i | -12% | 3%
N=C1S/C(=C\c2cccc3ccccc23)C(=O)N1c1ccc(F)cc1 | u | 7.3µM* | 18µM* | 7.3µM* | -28% | u
CCCCC1S/C(=N/N=C/c2ccc(OC)cc2)N(Cc2ccc(OC)cc2)C1=O (stereo not given) | -3% | i | u | 8.2µM* | -3% | 2%
Cc1cccc(Nc2nnc(SCC(=O)Nc3ccccc3[N+](=O)[O-])s2)c1 | -11% | i | 2% | 21µM* | -16% | 7%
COc1ccc(C2CC(c3ccccc3)=NN2C(=O)COC(=O)c2cccc(S(=O)(=O)N3CCOCC3)c2)cc1 (stereo not given) | -3% | i | 5% | i | 1% | -1%
CCCCCCc1cc2cc(C(=O)Nc3ccccc3OC)c(=O)oc2cc1O | 6% | u | u | u | 2% | 0.65µM*
COc1ccc(CNC(=O)C2(C)Cc3c(-c4cccc(NC(C)=O)c4)ccnc3O2)cc1OC (stereo not given) | -27% | i | x | i | u | x
CCOC(=O)/C=C1\CN(Cc2cc(OC)c(OC)c(OC)c2)S(=O)(=O)c2ccccc21 | u | u | 1% | 10µM*! | -10% | u
CCN(CC)c1ccc(/C=N/NC(=O)OC)c(O)c1 | -7% | i | 8% | u | 12%[9.24 µM] | -1%
Cc1ccc(NC(=O)Cn2c(=O)n(-c3ccc(C)cc3)c(=O)c3ccc(C(=O)NCc4ccccc4Cl)cc32)cc1 | x | u | x | i | x | x
Cc1ccc(N2C(=O)C3C4C=CC(CNC(=S)N5CCN(c6cccc(C)c6)C(C)C5)(O4)C3C2=O)cc1 (stereo not given) | 30% | u | 10µM* | u | -3% | 21µM*
COc1cc(CN2C[C@@H](CO)O[C@@H](n3cnc4c(NCc5ccc(F)cc5)ncnc43)C2)cc(OC)c1OC | 7% | i | x | i | 2% | x
Cn1c2c(c(=O)n(C)c1=O)C(C(F)(F)F)(C(F)(F)F)N=C(c1ccc(Cl)cc1)N2 | u | 2.3µM* | 13% | 2.3µM* | 7.3µM* | u

Compound activity from PubChem.
